PubChem BioAssay AID1159580 (chemical genetic matrix, 2015)
Screen size: about 5,500 compounds; about 2,000 (36%) were called active. Roughly 18% stayed inconclusive and do not appear here. Cut-off read from the data, not from the text of the source: active = normalized growth mostly below about 0.91 (no sharp cut-off); inconclusive = no clear call, values can overlap the other calls; inactive = mostly above about 0.92. This is one part of the list.

Test: chemical genetic growth profiling, strain panel (AID 1159580);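 note: tested at 20 µM; growth read once vehicle control cultures reached saturation at 30 °C; 1 = growth at the plate median or of vehicle wells; lower values mean less growth of the strain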
Conditions: growth OD
[1] = S. cerevisiae deletion strains, locus YAL013W, strain DEP1, hits give low values
[2] = S. cerevisiae deletion strains, locus YBR229C, strain ROT2, hits give low values
[3] = S. cerevisiae deletion strains, locus YDL101C, strain DUN1, hits give low values
[4] = S. cerevisiae deletion strains, locus YDR150W, strain NUM1, hits give low values
[5] = S. cerevisiae deletion strains, locus YEL061C, strain CIN8, hits give low values
[6] = S. cerevisiae deletion strains, locus YGR078C, strain PAC10, hits give low values
[7] = S. cerevisiae deletion strains, locus YHR030C, strain SLT2, hits give low values
[8] = S. cerevisiae deletion strains, locus YHR087W, strain rtc3, hits give low values
[9] = S. cerevisiae deletion strains, locus YJR043C, strain POL32, hits give low values
[10] = S. cerevisiae deletion strains, locus YJR075W, strain HOC1, hits give low values
[11] = S. cerevisiae deletion strains, locus YKL190W, strain CNB1, hits give low values
[12] = S. cerevisiae deletion strains, locus YLR039C, strain RIC1, hits give low values
[13] = S. cerevisiae deletion strains, locus YLR058C, strain SHM2 (second series), hits give low values
[14] = S. cerevisiae deletion strains, locus YLR085C, strain ARP6, hits give low values
[15] = S. cerevisiae deletion strains, locus YLR262C, strain YPT6, hits give low values
[16] = S. cerevisiae deletion strains, locus YML094W, strain GIM5, hits give low values
[17] = S. cerevisiae deletion strains, locus YMR219W, strain ESC1, hits give low values
[18] = S. cerevisiae deletion strains, locus YMR263W, strain SAP30, hits give low values
[19] = S. cerevisiae deletion strains, locus YNL153C, strain GIM3, hits give low values
[20] = S. cerevisiae deletion strains, locus YNL298W, strain CLA4 (second series), hits give low values
[21] = S. cerevisiae deletion strains, locus YNL322C, strain KRE1, hits give low values
[22] = S. cerevisiae deletion strains, locus YNR030W, strain Alg12, hits give low values
[23] = S. cerevisiae deletion strains, locus YPL055C, strain LGE1, hits give low values
[24] = S. cerevisiae deletion strains, locus YPL241C, strain CIN2, hits give low values
[25] = S. cerevisiae deletion strains, locus YPR135W, strain CTF4, hits give low values

Measured: normalized growth

NNC(=S)Nc1ccc2c(c1)OCCO2
inactive: [1] 1.01 | [2] 1.01 | [3] 1.01 | S. cerevisiae deletion strains, locus YDL134C, strain PPH21, hits give low values 1.01 | [4] 0.956 | [5] 0.983 | [6] 0.991 | S. cerevisiae deletion strains, locus YGR229C, strain SMI1, hits give low values 0.986 | [7] 1.02 | [8] 1.05 | [9] 1 | [10] 1.05 | [11] 0.99 | [12] 0.983 | [13] 1.01 | [14] 0.939 | [15] 1.01 | [16] 0.944 | [17] 1.02 | [18] 0.996 | S. cerevisiae deletion strains, locus YMR307W, strain GAS1, hits give low values 0.954 | S. cerevisiae deletion strains, locus YNL128W, strain TEP1, hits give low values 0.976 | [19] 0.994 | [20] 0.992 | [21] 1.02 | [23] 0.967 | [24] 1.1 | [25] 0.823
active: [22] 0.806

NC(N)=NC(N)=Nc1ccc2c(c1)OCCO2
inactive: [1] 0.987 | [2] 1.01 | [3] 1.01 | [4] 0.918 | [5] 0.995 | [6] 0.99 | [7] 0.983 | [8] 1.01 | [9] 0.989 | [10] 0.993 | [11] 0.994 | [12] 1 | [13] 0.994 | [14] 0.963 | [15] 0.998 | [16] 1.06 | [17] 0.996 | [18] 0.943 | [19] 1.01 | [20] 0.993 | [21] 1 | [22] 0.995 | S. cerevisiae deletion strains, locus YOL006C, strain TOP1, hits give low values 1.03 | [23] 0.993 | [24] 0.927 | [25] 1.01 | S. cerevisiae strains, strain wild type, hits give low values 0.995

CC(C)C[C@@H](CN)CC(=O)O
inactive: S. cerevisiae deletion strains, locus YAL021C, strain ccr4, hits give low values 1.04 | S. cerevisiae deletion strains, locus YAL026C, strain drs2, hits give low values 1.03 | S. cerevisiae deletion strains, locus YAL030W, strain snc1, hits give low values 1.02 | S. cerevisiae deletion strains, locus YBL061C, strain skt5, hits give low values 1.01 | S. cerevisiae deletion strains, locus YBR009C, strain hhf1, hits give low values 1 | S. cerevisiae deletion strains, locus YBR023C, strain chs3, hits give low values 1.02 | S. cerevisiae deletion strains, locus YBR171W, strain sec66, hits give low values 1.02 | S. cerevisiae deletion strains, locus YBR231C, strain swc5, hits give low values 0.994 | S. cerevisiae deletion strains, locus YBR279W, strain paf1, hits give low values 1.02 | S. cerevisiae deletion strains, locus YCL011C, strain gbp2, hits give low values 1.03 | S. cerevisiae deletion strains, locus YCL016C, strain dcc1, hits give low values 1.04 | S. cerevisiae deletion strains, locus YCL061C, strain MRC1, hits give low values 1.02 | S. cerevisiae deletion strains, locus YCL069W, strain vba3, hits give low values 1.04 | S. cerevisiae deletion strains, locus YCR088W, strain abp1, hits give low values 1.02 | S. cerevisiae deletion strains, locus YDL005C, strain med2, hits give low values 1.02 | S. cerevisiae deletion strains, locus YDL040C, strain nat1, hits give low values 1.01 | S. cerevisiae deletion strains, locus YDR001C, strain nth1, hits give low values 1.01 | S. cerevisiae deletion strains, locus YDR069C, strain doa4, hits give low values 1.01 | S. cerevisiae deletion strains, locus YDR137W, strain rgp1, hits give low values 1.06 | S. cerevisiae deletion strains, locus YDR159W, strain sac3, hits give low values 0.965 | S. cerevisiae deletion strains, locus YDR195W, strain ref2 0.977 | S. cerevisiae deletion strains, locus YDR297W, strain sur2, hits give low values 1.01 | S. cerevisiae deletion strains, locus YDR334W, strain swr1, hits give low values 1.02 | S. cerevisiae deletion strains, locus YDR335W, strain msn5, hits give low values 1.04 | S. cerevisiae deletion strains, locus YDR392W, strain spt3, hits give low values 0.954 | S. cerevisiae deletion strains, locus YEL003W, strain gim4, hits give low values 1.01 | S. cerevisiae deletion strains, locus YEL037C, strain rad23, hits give low values 1.01 | S. cerevisiae deletion strains, locus YEL061C, strain CIN8 (second series), hits give low values 1.01 | S. cerevisiae deletion strains, locus YER015W, strain faa2, hits give low values 1 | S. cerevisiae deletion strains, locus YER016W, strain bim1, hits give low values 1.04 | S. cerevisiae deletion strains, locus YER111C, strain swi4, hits give low values 1.02 | S. cerevisiae deletion strains, locus YER155C, strain BEM2 (second series), hits give low values 1 | S. cerevisiae deletion strains, locus YFR010W, strain ubp6, hits give low values 1.01 | S. cerevisiae deletion strains, locus YGL167C, strain pmr1, hits give low values 1.02 | S. cerevisiae deletion strains, locus YGL173C, strain kem1, hits give low values 1.01 | S. cerevisiae deletion strains, locus YGL227W, strain vid30, hits give low values 1.01 | S. cerevisiae deletion strains, locus YGL240W, strain doc1, hits give low values 1 | S. cerevisiae deletion strains, locus YGL253W, strain hxk2, hits give low values 1.02 | S. cerevisiae deletion strains, locus YHR013C, strain ard1, hits give low values 1.05 | S. cerevisiae deletion strains, locus YHR027C, strain rpn1, hits give low values 1.01 | [7] 1.09 | S. cerevisiae deletion strains, locus YHR079C, strain IRE1, hits give low values 0.981 | S. cerevisiae deletion strains, locus YHR142W, strain chs7, hits give low values 1.03 | S. cerevisiae deletion strains, locus YJL092W, strain hpr5, hits give low values 1.01 | S. cerevisiae deletion strains, locus YJL095W, strain BCK1 (second series), hits give low values 1.02 | S. cerevisiae deletion strains, locus YJL095W, strain BCK1, hits give low values 0.989 | S. cerevisiae deletion strains, locus YJL115W, strain asf1, hits give low values 1.03 | S. cerevisiae deletion strains, locus YJL129C, strain trk1, hits give low values 1.03 | S. cerevisiae deletion strains, locus YJL154C, strain vps35, hits give low values 1.02 | S. cerevisiae deletion strains, locus YJL164C, strain tpk1, hits give low values 1 | S. cerevisiae deletion strains, locus YJL166W, strain qcr8, hits give low values 1.01 | S. cerevisiae deletion strains, locus YJL187C, strain SWE1, hits give low values 1.01 | S. cerevisiae deletion strains, locus YJR066W, strain TOR1, hits give low values 0.959 | S. cerevisiae deletion strains, locus YKL160W, strain elf1, hits give low values 1.04 | S. cerevisiae deletion strains, locus YKR026C, strain gcn3, hits give low values 1.01 | S. cerevisiae deletion strains, locus YKR091W, strain srl3, hits give low values 1.01 | S. cerevisiae deletion strains, locus YLL001W, strain dnm1, hits give low values 0.995 | S. cerevisiae deletion strains, locus YLL026W, hits give low values 1.01 | S. cerevisiae deletion strains, locus YLL041C, strain sdh2, hits give low values 1.03 | S. cerevisiae deletion strains, locus YLR027C, strain aat2, hits give low values 1.02 | S. cerevisiae deletion strains, locus YLR113W, strain HOG1, hits give low values 0.992 | S. cerevisiae deletion strains, locus YLR221C, strain rsa3, hits give low values 0.998 | S. cerevisiae deletion strains, locus YLR258W, strain gsy2, hits give low values 1.04 | S. cerevisiae deletion strains, locus YLR262C, strain YPT6 (second series), hits give low values 1.02 | S. cerevisiae deletion strains, locus YLR320W, strain mms22, hits give low values 0.981 | S. cerevisiae deletion strains, locus YLR342W, strain FKS1, hits give low values 1.04 | S. cerevisiae deletion strains, locus YLR357W, strain rsc2, hits give low values 0.987 | S. cerevisiae deletion strains, locus YLR370C, strain arc18, hits give low values 1.03 | S. cerevisiae deletion strains, locus YLR384C, strain iki3, hits give low values 1.02 | S. cerevisiae deletion strains, locus YML120C, strain ndi1, hits give low values 1.01 | S. cerevisiae deletion strains, locus YMR058W, strain fet3, hits give low values 1.02 | S. cerevisiae deletion strains, locus YMR125W, strain sto1, hits give low values 1.02 | S. cerevisiae deletion strains, locus YMR129W, hits give low values 1.02 | S. cerevisiae deletion strains, locus YMR205C, strain PFK2, hits give low values 0.993 | S. cerevisiae deletion strains, locus YMR231W, strain pep5, hits give low values 1.01 | S. cerevisiae deletion strains, locus YNL071W, strain lat1, hits give low values 1.02 | S. cerevisiae deletion strains, locus YNL183C, strain NPR1, hits give low values 0.923 | S. cerevisiae deletion strains, locus YNL209W, strain ssb2, hits give low values 1.01 | S. cerevisiae deletion strains, locus YNL248C, strain rpa49, hits give low values 1.01 | S. cerevisiae deletion strains, locus YNL322C, strain KRE1 (second series), hits give low values 1.02 | S. cerevisiae deletion strains, locus YNR049C, strain mso1, hits give low values 1.01 | S. cerevisiae deletion strains, locus YOR001W, strain rrp6, hits give low values 1.01 | S. cerevisiae deletion strains, locus YOR070C, strain gyp1, hits give low values 1.02 | S. cerevisiae deletion strains, locus YOR080W, strain dia2, hits give low values 1.03 | S. cerevisiae deletion strains, locus YOR083W, strain WHI5, hits give low values 0.974 | S. cerevisiae deletion strains, locus YOR106W, strain vam3, hits give low values 1.03 | S. cerevisiae deletion strains, locus YOR231W, strain MKK1, hits give low values 0.982 | S. cerevisiae deletion strains, locus YOR265W, strain rbl2, hits give low values 0.999 | S. cerevisiae deletion strains, locus YOR270C, strain vph1, hits give low values 1.12 | S. cerevisiae deletion strains, locus YOR290C, strain snf2, hits give low values 1.06 | S. cerevisiae deletion strains, locus YPL051W, strain arl3, hits give low values 1.04 | S. cerevisiae deletion strains, locus YPL078C, strain atp4, hits give low values 1.04 | S. cerevisiae deletion strains, locus YPL106C, strain sse1, hits give low values 1.02 | S. cerevisiae deletion strains, locus YPL240C, strain hsp82, hits give low values 1.02 | S. cerevisiae deletion strains, locus YPL256C, strain CLN2, hits give low values 0.984
